Test results taken from PubChem BioAssay AID1851 (National Center for Advancing Translational Sciences (NCATS), 2009).
Hit rate of the full screen: of about 16,000 compounds, about 5,800 (36%) were called active. Roughly 23% stayed inconclusive and do not appear here. The list shows a part of the results. A number with no mark means an inactive call. Calls come from the whole dose curve; as a rule, active = well fitted curve in the direction sought with a large enough effect; inconclusive = small, poorly fitted or top-dose-only effect, or effect the other way; inactive = no such curve, though single readings can be large or run the other way.

target: Cytochrome P450 2C19 (Homo sapiens) (UniProt P33261); test: Cytochrome panel assay with activity outcomes; conditions: recombinant CYP, pro-luciferin dealkylation, luminescence, p450-cyp2c19; series mostly up to 57.1 µM; activity, negative = inhibition: at the top concentration
Experimental: The P450 gene superfamily is involved in the metabolism and clearance of xenobiotics. This assay used various human CYP P450 isozymes to measure the dealkylation of various pro-luciferin substrates to luciferin. The luciferin is then measured by luminescence after the addition of a luciferase detection reagent. Pro-luciferin substrate concentration in the assay was equal to its KM for its CYP P450 isozyme. Inhibitors and some substrates limit the production of luciferin, and decrease measured luminescence.
NCGC Assay Protocol Summary:
1, Reagent, 2 uL, Isozyme and Pro-Luciferin
2, Library compounds, 23 nl, 40 uM to 0.24 nM dilution series
3, Controls, 23 nl, Isozyme specific inhibitor
4, Reagent, 2 uL, NADPH regeneration solution
5, Incubation time, 60 min, Isozyme specific temperature
6, Reagent, 4ul, Detection reagent
7, Incubation time, 20 min, Isozyme specific temperature
8, Detection, 1 sec, ViewLux luminescent read
The luciferase-based P450-GloTM Screening Systems were obtained from Promega (Madison, WI) for CYP 1A2 (V9770), CYP 2C9 (V9790), CYP2 C19 (V9880), CYP 2D6 (V9890), and CYP 3A4 Luciferin-PPXE (V9910) and were adapted for 1,536-well microplates and an automated protocol. The control compounds furafylline for 1A2 (F124), sulfaphenazole for CYP 2C9 (S0758), ketoconazole for CYP 2C19 (K1003), quinidine for 2D6 (Q3625), and ketoconazole for 3A4 (K1003) were purchased from Sigma Aldrich (St. Louis, MO). Recombinant P450 enzymes were obtained from baculovirus constructs expressed in insect cells (BD/Gentest).
Medium-binding white solid Kalypsys plates used. Mixtures kept on ice. 1A2: 10 nM 1A2, 100 uM Luc-ME, 100 mM KPO4; 2C9: 10 nM 2C9, 100 uM Luc-H, 25 mM KPO4; 2C19: 5 nM 2C19, 10 uM Luc-H EGE, 50 mM KPO4; 2D6: 5 nM 2D6, 30 uM Luc-ME EGE, 100 mM KPO4; 3A4: 10 nM, 25 uM Luc-PPXE. All amounts are reflected in their final concentration, working concentration is 2x.
NADPH regeneration solution: 1.3 mM NADP+, 3.3 mM glucose-6-phosphate, 3.3 mM MgCl2, 0.4 U/mL glucose-6-phosphate dehydrogenase for all isozymes, 200 mM KPO4 for 3A4. Mixture prepared at RT but kept on ice during automated run.
RT incubation in auxilliary plate hotel for 1A2, 2D6, and 3A4; 37C for 2C9 and 2C19.
Keywords: P450, CYP1A2, CYP2C19, CYP2C9, CYP2D6, CYP3A4, Luciferase, MLSMR, MLSCN, NIH Roadmap, qHTS, NCGC
% is set by controls: 0 for no effect and ±100 for the full control effect.

Chain of Cytochrome P450 2C19 (Homo sapiens) (P33261 whole entry, looked up): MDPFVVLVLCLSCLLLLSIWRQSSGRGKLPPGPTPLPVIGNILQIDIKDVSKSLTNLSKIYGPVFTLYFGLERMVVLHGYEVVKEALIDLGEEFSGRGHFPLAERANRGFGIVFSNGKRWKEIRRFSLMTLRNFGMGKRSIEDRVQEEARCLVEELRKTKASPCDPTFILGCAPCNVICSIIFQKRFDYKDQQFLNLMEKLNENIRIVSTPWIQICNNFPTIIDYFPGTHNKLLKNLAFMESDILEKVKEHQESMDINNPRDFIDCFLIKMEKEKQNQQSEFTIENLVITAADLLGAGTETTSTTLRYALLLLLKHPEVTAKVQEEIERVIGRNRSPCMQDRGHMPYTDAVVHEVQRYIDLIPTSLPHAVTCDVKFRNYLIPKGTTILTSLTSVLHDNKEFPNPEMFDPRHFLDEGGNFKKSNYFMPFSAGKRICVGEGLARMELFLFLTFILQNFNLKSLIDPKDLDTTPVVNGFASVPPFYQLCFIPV

Compound | activity, negative = inhibition | AC50
COc1ccc(-n2c(=O)c(-c3cn(C)c4ccccc34)nc3cnc(OC)nc32)cc1 | -5% | –
Nc1nc(SCCc2ccccc2)c2[nH]cnc2n1 | – | 0.631 µM (active)
COc1ccc2[nH]cc(CCNc3cc(-c4cccc(C#N)c4)ncn3)c2c1 | – | 7.94 µM (active)
COC(=O)C1=C(N)N(c2ccccc2C(F)(F)F)C2=C(C(=O)CCC2)C1c1ccc2c(c1)OCO2 (centres undefined) | – | 20 µM (active)
Cc1c(C(=O)NN2CCOCC2)nn(-c2ccc(Cl)cc2Cl)c1-c1ccc(I)cc1 | – | 7.94 µM (active)
CN(Cc1ccccc1)c1nc(-c2ccc([N+](=O)[O-])cc2)nc2ccccc12 | -10.7% | –
S=c1nc[nH]c2c1ncn2Cc1ccco1 | -0.307% [at 11.4 µM] | –
COc1ccc(C(F)(F)F)cc1N/C=C\c1nnnn1-c1ccccc1 | – | 1.12 µM (active)
Cc1nc2ccccn2c1/C(O)=C1\C(=O)C(=O)N(CCN2CCOCC2)C1c1cccnc1 (centres undefined) | -29% | –
COc1ccc(NC(=O)N2CC3(CCN(C(=O)c4csnn4)CC3)C2)cc1 | 18% | –
CSc1nc(C)c(CCOC(=O)c2ccccc2)c(=O)[nH]1 | – | 15.8 µM (active)
CC(=O)NCCNc1nc(-c2ccccc2Cl)nc2ccccc12 | – | 3.98 µM (active)
CCc1ccc(OCC(=O)NNC(=O)CSc2ncnc3sc(C)c(C)c23)cc1 | – | 11.2 µM (active)
Cc1c(-c2ccccc2)oc2c(C(=O)OCCN3CCCCC3)cccc2c1=O | 16.9% [at 25.6 µM] | –
O=S(=O)(c1ccc(Cl)cc1)c1cnc(-c2cccnc2)nc1-c1ccccc1 | – | 2.82 µM (active)
CCSC(=N)N | 29.4% | –
O=S(=O)(c1ccccc1)N1CCC[C@@]2(CCN(Cc3nccs3)C2)C1 | – | 7.94 µM (active)
CCCN(CCC)C(=S)NC(=O)c1ccc(Cl)cc1Cl | – | 2.51 µM (active)
CN(Cc1cc(Br)cc(Br)c1O)Cc1c(O)ccc2ccccc12 | – | 0.501 µM (active)
CCOC(=O)NC(NC(=O)OCC)C(=O)c1ccc(F)cc1 | -29.8% | –
COC(=O)/C(=C\C(=O)c1ccccc1)Nc1cccc(C(F)(F)F)c1 | – | 5.01 µM (active)
N[C@H](CCCP(=O)(O)O)C(=O)O | – | inactive
CC(=O)C1C(c2ccccc2OC(F)F)NC(=O)NC1(O)C(F)(F)F (centres undefined) | -20.9% | –
CCOC(=O)c1sc2nc3c(cc2c1N)COC(C)(CC)C3 (centres undefined) | – | 25.1 µM (active)
O=c1c(-c2nnc(SCc3ccc(Cl)c(Cl)c3)o2)cccn1Cc1ccccc1 | – | 1.41 µM (active)

Compound | activity, negative = inhibition | AC50
O=C(NCc1ccco1)c1ccc2c(=O)n(-c3ccccc3)c(=S)[nH]c2c1 | -24.2% | –
Cc1ccc(OCC(=O)Nc2ccccc2N2CCOCC2)c(C)c1 | – | 3.98 µM (active)
CC(C)CC1NC(=S)N(C2CCCCC2)C1=O (centres undefined) | – | 7.94 µM (active)
c1cc2c(cc1C(N1CCNCC1)N1CCNCC1)OCO2 | 14.2% [at 11.4 µM] | –
O=C(O)/C=C\C(=O)Nc1ccc2c(c1)C(=O)c1cc(F)ccc1-2 | 28.8% [at 11.4 µM] | –
CCOC(=O)CSc1n[nH]c(NC(=O)c2cccc(C)c2)n1 | – | 5.01 µM (active)
CSc1nc(C)c(CCOC(=O)c2cccc(C)c2)c(=O)[nH]1 | – | 3.16 µM (active)
COC(=O)[C@@H]1O[C@@H](c2c(OC)c(OC)c(C)c(OC)c2OC)[C@H](C)[C@@H](O)[C@@H]1C | -37.9% [at 11.4 µM] | –
O=C(c1csnn1)N1CCC2(CC1)CN(Cc1cc(C(F)(F)F)cc(C(F)(F)F)c1)C2 | 17.8% | –
CNc1cnn(-c2ccccc2)c(=O)c1Cl | -9.49% | –
COC(=O)c1c(C)oc2ccc(N(C(=O)c3ccncc3)S(=O)(=O)c3ccccc3)cc12 | – | 0.631 µM (active)
CN(Cc1cc(Cl)cc(Cl)c1O)Cc1c(O)ccc2ccccc12 | – | 1.26 µM (active)
Cc1cc(C(F)(F)F)n2nc(-c3cnn(C)c3C(F)(F)F)cc2n1 | – | 2.82 µM (active)
CCOc1ccc(NC(=S)NC(=O)/C=C/c2ccc(OC)c(OC)c2)c([N+](=O)[O-])c1 | -44.3% | –
O=c1c2ccc(Cl)cc2nc(-c2cccc(C(F)(F)F)c2)n1O | – | 14.1 µM (active)
CCOc1ccc(N=C2NC(=O)C(CC(=O)O)S2)cc1 (centres undefined) | -16.7% | –
COc1ccc(S(=O)(=O)n2ccc(-c3cnc(-c4ccccc4)s3)n2)cc1 | – | 1.58 µM (active)
Cc1cnc(CNc2cc(-c3ccc(C(=O)N(C)C)cc3)ncn2)cn1 | 13.1% | –
O=C(O)C[n+]1ccccc1 | -3.69% [at 11.4 µM] | –
COc1ccc2[nH]cc(CCNc3ncncc3-c3ccc(N(C)C)cc3)c2c1 | – | 1.58 µM (active)
CC(=O)NCCn1c(SCC(=O)NCc2ccco2)nc2ccccc2c1=O | – | 1.12 µM (active)
Oc1ccc(CNCc2ccccc2)c2cccnc12 | -5.63% [at 11.4 µM] | –
Cc1cc(NC(=O)COC(=O)c2ccc(S(=O)(=O)N3CCCc4ccccc43)cc2)no1 | – | 4.47 µM (active)
Cc1cccc(OCCCCCn2ccnc2)c1 | – | 0.0398 µM (active)
